# From PubChem BioAssay
# Values without a mark were called inactive. For some assays here: Measured potencies and affinities stand elsewhere. The source made the active and inactive calls. Unless noted, the rule behind the calls is not given here.
# What was measured:
# [1] = antimalarial activity against Dd2 strain (AID 2302;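 active = growth inhibition above 50% at the single 2 µM test dose, taken to imply half-maximal potency below 2 µM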;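 note: 0% = DMSO untreated growth and 100% = chloroquine plus artemisinin killed control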); conditions: P. falciparum Dd2 in RBCs, LDH growth readout, 72 h; at 2 µM; active compounds read high
# [2] = HepG2 cytotoxicity, primary screen, cytotoxicity control for P. falciparum antimalarial project, cell-based, ATP luminescence (AID 2303;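 active = inhibition above 50%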;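 note: 0% = DMSO wells and 100% = digitonin-killed cells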); conditions: HepG2 viability, 24-48 h, at 10 µM, active compounds read high
# [3] = target: L-lactate dehydrogenase (Plasmodium falciparum (isolate CDC / Honduras)) (UniProt Q27743); assay: PfLDH activity inhibition – cell lysate, 3D7 strain, counter-screen for P. falciparum growth inhibition project (AID 2304);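 note: 0% = vehicle and 100% = reference inhibitor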; conditions: P. falciparum 3D7 crude extract, LDH APAD/NBT absorbance; at 2 µM; active compounds read high
# [4] = inhibition of 3D7 malaria parasite growth – strain 3D7 (AID 2306);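 note: 0% = DMSO wells and 100% = chloroquine plus artemisinin control wells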; conditions: P. falciparum 3D7 erythrocytic growth, LDH absorbance, 72 h; at 2 µM; active compounds read high
# [5] = target: Calcium-dependent protein kinase 1 (Plasmodium falciparum (isolate 3D7)) (UniProt P62344); assay: PfCDPK1 kinase inhibitors, biochemical, TCAMS library (AID 1159585; cut-off not given, nearly all actives have IC50 up to about 0.98 µM;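 note: inhibitors leave more ATP so luminescence rises with inhibition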); conditions: recombinant PfCDPK1, Kinase-Glo ATP depletion luminescence
# [6] = target: Plasmodium falciparum protein kinase 6 (PK6, PF3D7_1337100) (UniProt Q8IDW1); assay: PfPK6 kinase inhibitors, biochemical, TCAMS library (AID 1159586); conditions: recombinant PfPK6, Kinase-Glo ATP depletion luminescence
# [7] = target: Protein kinase 7 (PK7), Plasmodium falciparum 3D7 (PF3D7_0213400) (UniProt Q7YTF7); assay: inhibition of Plasmodium PK7 catalytic activity – biochemical, TCAMS antimalarial set, Kinase-Glo luminescence (AID 1159587); conditions: recombinant PfPK7, Kinase-Glo ATP depletion luminescence
# [8] = target: Calcium-dependent protein kinase 4 (Plasmodium falciparum (isolate 3D7)) (UniProt Q8IBS5); assay: PfCDPK4 kinase inhibitors, biochemical, TCAMS library (AID 1159588; cut-off not given, nearly all actives have IC50 up to about 0.91 µM); conditions: recombinant PfCDPK4, Kinase-Glo ATP depletion luminescence
# Calcium-dependent protein kinase 4 (Plasmodium falciparum (isolate 3D7)), sequence (Q8IBS5 whole entry, looked up): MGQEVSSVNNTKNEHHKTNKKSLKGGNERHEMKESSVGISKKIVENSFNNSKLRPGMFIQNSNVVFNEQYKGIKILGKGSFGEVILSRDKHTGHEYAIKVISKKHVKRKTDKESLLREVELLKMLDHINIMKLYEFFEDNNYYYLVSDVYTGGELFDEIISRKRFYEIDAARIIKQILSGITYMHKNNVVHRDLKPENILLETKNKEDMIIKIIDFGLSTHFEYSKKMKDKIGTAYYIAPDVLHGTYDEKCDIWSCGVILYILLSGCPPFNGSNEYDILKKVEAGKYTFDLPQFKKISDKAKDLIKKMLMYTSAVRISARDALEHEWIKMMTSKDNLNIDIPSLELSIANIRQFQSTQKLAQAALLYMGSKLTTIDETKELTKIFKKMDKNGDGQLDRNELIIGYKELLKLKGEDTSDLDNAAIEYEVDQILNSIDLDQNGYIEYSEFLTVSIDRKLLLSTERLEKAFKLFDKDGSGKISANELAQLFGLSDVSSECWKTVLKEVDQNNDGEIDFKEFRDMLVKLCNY
# L-lactate dehydrogenase (Plasmodium falciparum (isolate CDC / Honduras)), sequence (Q27743 whole entry, looked up): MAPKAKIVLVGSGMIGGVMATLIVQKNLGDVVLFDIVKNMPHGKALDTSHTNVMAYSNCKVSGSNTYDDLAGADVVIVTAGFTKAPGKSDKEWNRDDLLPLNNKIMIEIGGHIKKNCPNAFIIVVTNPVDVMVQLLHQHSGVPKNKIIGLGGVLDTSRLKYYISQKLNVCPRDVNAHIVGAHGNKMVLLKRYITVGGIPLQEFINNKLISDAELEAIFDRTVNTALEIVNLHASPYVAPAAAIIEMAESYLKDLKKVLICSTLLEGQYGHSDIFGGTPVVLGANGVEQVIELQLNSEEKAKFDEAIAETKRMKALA
# Protein kinase 7 (PK7), Plasmodium falciparum 3D7 (PF3D7_0213400), sequence (Q7YTF7 1-343): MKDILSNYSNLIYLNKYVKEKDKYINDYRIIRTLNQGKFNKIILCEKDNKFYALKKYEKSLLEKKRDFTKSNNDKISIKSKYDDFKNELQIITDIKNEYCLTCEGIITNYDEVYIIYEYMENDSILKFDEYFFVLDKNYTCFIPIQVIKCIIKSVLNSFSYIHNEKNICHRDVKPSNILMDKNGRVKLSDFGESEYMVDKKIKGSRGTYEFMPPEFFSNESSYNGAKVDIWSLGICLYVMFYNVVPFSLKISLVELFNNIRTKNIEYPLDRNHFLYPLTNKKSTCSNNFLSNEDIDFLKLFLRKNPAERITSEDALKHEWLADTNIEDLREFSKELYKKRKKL
# Calcium-dependent protein kinase 1 (Plasmodium falciparum (isolate 3D7)), sequence (P62344 whole entry, looked up): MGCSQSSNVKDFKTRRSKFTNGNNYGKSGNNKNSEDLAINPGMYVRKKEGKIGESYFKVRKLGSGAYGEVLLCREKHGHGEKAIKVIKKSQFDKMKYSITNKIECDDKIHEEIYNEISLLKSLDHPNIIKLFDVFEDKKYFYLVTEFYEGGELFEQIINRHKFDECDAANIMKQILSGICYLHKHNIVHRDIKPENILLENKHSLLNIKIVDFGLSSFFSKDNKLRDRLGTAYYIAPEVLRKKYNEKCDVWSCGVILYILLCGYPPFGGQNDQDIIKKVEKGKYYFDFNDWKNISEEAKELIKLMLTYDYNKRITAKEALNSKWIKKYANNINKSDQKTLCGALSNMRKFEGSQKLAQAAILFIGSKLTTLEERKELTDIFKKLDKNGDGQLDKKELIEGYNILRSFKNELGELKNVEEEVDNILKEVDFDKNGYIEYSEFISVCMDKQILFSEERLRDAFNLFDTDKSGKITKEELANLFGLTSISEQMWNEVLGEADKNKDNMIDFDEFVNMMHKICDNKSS
# Plasmodium falciparum protein kinase 6 (PK6, PF3D7_1337100), sequence (Q8IDW1 1-305): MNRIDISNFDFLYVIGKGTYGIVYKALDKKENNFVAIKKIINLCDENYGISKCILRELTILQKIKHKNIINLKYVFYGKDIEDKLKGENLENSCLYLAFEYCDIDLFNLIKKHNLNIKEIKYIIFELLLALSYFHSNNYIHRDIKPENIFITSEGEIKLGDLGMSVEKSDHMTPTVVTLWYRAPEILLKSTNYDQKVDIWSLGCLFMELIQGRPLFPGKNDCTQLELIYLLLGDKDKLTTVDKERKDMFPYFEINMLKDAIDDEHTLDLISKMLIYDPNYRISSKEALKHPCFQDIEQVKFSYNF
SMILES,growth inhibition [1],inhibition [2],inhibition [3] [%],growth inhibition [4],outcome [5],outcome [6],outcome [7],outcome [8]
CCn1cnc2c(Nc3cccc([N+](=O)[O-])c3)nc(N3CCC(N4CCCCC4)CC3)nc21,35%,31%,3,98% (active),inactive,inactive,inactive,inactive
CCOc1cc2ccccc2cc1CNCCCCCCNCc1cc2ccccc2cc1OCC,76% (active),99% (active),2,101% (active),inactive,inactive,inactive,inactive
CCCc1cc(Cc2cnc(N)nc2N)cc(OC)c1OC,4%,2%,6,87% (active),inactive,inactive,inactive,inactive
CCCCCC(C)C(C)c1cc(O)c2c(c1)OC(C)(C)CC2(O)c1ccccn1 (stereo not given),3%,-2%,-5,98% (active),inactive,inactive,inactive,inactive
COc1ccc(CNCc2cccc(-c3cccc(-c4nc5c(C)cccc5[nH]4)c3)c2)cc1,60% (active),31%,-4,102% (active),inactive,inactive,inactive,inactive
O=C(Nc1ccc(-c2nc3ccccc3[nH]2)cc1)c1ccc(-c2cccc([N+](=O)[O-])c2)o1,97% (active),47%,-2,101% (active),inactive,inactive,inactive,inactive
O=C(c1cccc(-c2cccc(-c3nc4ccc(F)cc4[nH]3)c2)c1)N1CCCCC1CN1CCC(O)C1 (stereo not given),100% (active),36%,-5,90% (active),inactive,inactive,inactive,inactive
COc1ccc2ncc(F)c(CCN3CC[C@@H](CNCc4nc5c(cc4C)SCC(=O)N5)C3)c2n1,42%,14%,1,91% (active),inactive,inactive,inactive,inactive
CCOc1ccc2c(NN=Cc3ccccc3F)cc(C)nc2c1,77% (active),-1%,-5,101% (active),inactive,inactive,inactive,inactive
COc1ccc(CNCCc2cccs2)cc1-c1ccc(S(=O)(=O)NCCN2CCCC2)s1,21%,41%,2,99% (active),inactive,inactive,inactive,inactive
COc1ccc2nccc(NCC3(O)CCN(CC(O)c4ccc5c(c4)NC(=O)CS5)CC3)c2n1 (stereo not given),3%,3%,2,100% (active),inactive,inactive,inactive,inactive
Cc1cc(C(=O)Nc2ccc3c(c2)CCN3C2CCN(Cc3ccc4nsnc4c3)C2)no1 (stereo not given),94% (active),-1%,-1,90% (active),inactive,inactive,inactive,inactive
COc1ccc(-c2ccc(NC(=O)c3ccc(C#N)cc3)cc2)cc1CN(C)CCN(C)C,58% (active),28%,2,96% (active),inactive,inactive,inactive,inactive
COc1ccc(-c2nc(NC(=O)CS(=O)(=O)c3ccc(OC)cc3)sc2C)cc1,89% (active),6%,-2,95% (active),inactive,inactive,inactive,inactive
C=C1N(C)c2cc([N+](=O)[O-])c(N)cc2C1(C)C,83% (active),22%,-2,98% (active),inactive,inactive,inactive,inactive
CC(C)(C)c1ccc(CN2CCC(NC(=O)c3ccc(-c4cccc(Cl)c4)s3)CC2)cc1,47%,36%,5,99% (active),inactive,inactive,inactive,inactive
O=C(Nc1cccc(OC2CCN(Cc3ccsc3)CC2)c1)c1ccc(C(F)(F)F)cc1,5%,25%,-2,98% (active),inactive,inactive,inactive,inactive
CCC(C)c1ccc(NC(=O)Nc2ccnc3ccccc23)cc1 (stereo not given),42%,27%,-2,98% (active),inactive,inactive,inactive,inactive
Cc1cc(C(=O)CN2C(=O)NC3(CCOc4ccccc43)C2=O)c(C)n1Cc1ccco1 (stereo not given),42%,13%,5,93% (active),inactive,inactive,inactive,inactive
COc1ccc(C(=O)Nc2nonc2-c2ccc(OC)c(OC)c2)cc1Cl,97% (active),6%,0,97% (active),inactive,inactive,inactive,inactive

SMILES,growth inhibition [1],inhibition [2],inhibition [3] [%],growth inhibition [4],outcome [5],outcome [6],outcome [7],outcome [8]
COc1cc2nc(NCc3ccccc3)nc(NCc3ccccc3)c2cc1OC,102% (active),66% (active),-3,102% (active),inactive,inactive,inactive,inactive
COc1cc(-c2[nH]c(-c3ccc(OCCN(C)C)cc3)cc2-c2ccncc2)ccc1Cl,33%,3%,1,93% (active),inactive,inactive,inactive,inactive
CS(=O)(=O)NCCCNCc1ccc(-c2ccc(-c3nc4ccc(F)cc4[nH]3)s2)cc1,30%,23%,1,95% (active),inactive,inactive,inactive,inactive
O=C(Nc1ccc(F)cc1)NC1CCN(c2ccnc3ccccc23)C1 (stereo not given),2%,9%,-2,92% (active),inactive,inactive,inactive,inactive
CCN(CC)CCCNc1nccc(N2CCc3ncnc(Nc4ccc(OCc5cccc(F)c5)c(Cl)c4)c3C2)n1,95% (active),100% (active),7,101% (active),inactive,inactive,inactive,inactive
CC(C)(C)c1ccc(CN(C[C@@H](O)CNS(=O)(=O)c2cc(Cl)cc(Cl)c2)C(C)(C)C)cc1,94% (active),74% (active),-8,98% (active),inactive,inactive,inactive,inactive
N#Cc1ccc(N(CCNS(=O)(=O)c2cc(Br)c(Cl)s2)Cc2ccccc2C(F)(F)F)cc1C(F)(F)F,57% (active),3%,-1,92% (active),inactive,inactive,inactive,inactive
COc1ccc(O)c(Cc2cnc3nc(N)[nH]c(=O)c3c2C)c1,6%,30%,-5,96% (active),inactive,inactive,inactive,inactive
Cc1cccc2[nH]c(-c3ccc(-c4ccc(CNCCc5ccncc5)cc4)cc3)nc12,98% (active),34%,0,100% (active),inactive,inactive,inactive,inactive
COc1cccc2cc(C(=O)N[C@@H](CC(C)C)C(=O)N[C@H](/C=N/N3C(=O)CN(Cc4ccccc4)C3=O)CCc3ccccc3)oc12,52% (active),14%,-1,85% (active),inactive,inactive,inactive,inactive
C[C@@H](NC(=O)NC(CCN1CCC2(CC1)CN(S(C)(=O)=O)c1ccccc12)c1ccc(Cl)c(Cl)c1)c1ccccc1 (stereo not given in full),88% (active),15%,3,92% (active),inactive,inactive,inactive,inactive
COc1ccccc1NC(=O)CSc1nc2cccnc2n1-c1ccccc1OC,91% (active),-4%,-3,94% (active),inactive,inactive,inactive,inactive
O=C(Nc1ccc(F)c(F)c1)c1ccc(CN2CCCN(Cc3cccc(O)c3)CC2)cc1,57% (active),43%,-1,92% (active),inactive,inactive,inactive,inactive
COc1ccc(CCN(C)CCCOc2ccc(NC(=O)COc3cccc4sc5ccccc5c(=O)c34)cc2)cc1OC,90% (active),99% (active),1,94% (active),inactive,inactive,inactive,inactive
COc1cc(C)nc2ccc(NC(=O)COCC(=O)Nc3ccc4nc(C)cc(OC)c4c3)cc12,41%,67% (active),7,100% (active),inactive,inactive,inactive,inactive
OC(CNCc1ccccc1OCc1ccccc1)c1cc(Br)cs1 (stereo not given),88% (active),16%,5,97% (active),inactive,inactive,inactive,inactive
Nc1cnc(C#Cc2cc3ncnc(N(CCN4CCOCC4)c4ccc(OCc5cccc(F)c5)c(Cl)c4)c3s2)cn1,57% (active),-8%,-9,87% (active),inactive,inactive,inactive,inactive
Oc1cc(Nc2ccnc3cc(-c4cccc(CN5CCCCC5)c4)ccc23)c(F)cc1Cl,101% (active),21%,-3,101% (active),inactive,inactive,inactive,inactive
c1ccc(C(c2cccs2)N2CCN(Cc3ccc(OCCCN4CCCCC4)cc3)CC2)cc1 (stereo not given),14%,41%,2,91% (active),inactive,inactive,inactive,inactive
COc1ccccc1N(C)CCNc1cc(C)nc(Nc2ccccc2)n1,13%,10%,-1,96% (active),inactive,inactive,inactive,inactive
